For some assays here: Potency and affinity values are given separately. The source made the active and inactive calls. Unless noted, how the calls were made is not given here.
Key:
[1] = antimalarial activity against Dd2 strain (AID 2302;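 active means growth inhibition above 50% at the single 2 µM test dose, taken to imply half-maximal potency below 2 µM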;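 further: 0% = DMSO untreated growth and 100% = chloroquine plus artemisinin killed control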); conditions: P. falciparum Dd2 in RBCs, LDH growth readout, 72 h; at 2 µM; hits give high values
[2] = HepG2 cytotoxicity, primary screen, cytotoxicity control for P. falciparum antimalarial project, cell-based, ATP luminescence (AID 2303;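 active means inhibition above 50%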;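 further: 0% = DMSO wells and 100% = digitonin-killed cells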); conditions: HepG2 viability, 24-48 h, at 10 µM, hits give high values
[3] = biological target: L-lactate dehydrogenase (Plasmodium falciparum (isolate CDC / Honduras)) (UniProt Q27743); experiment: PfLDH activity inhibition – cell lysate, 3D7 strain, counter-screen for P. falciparum growth inhibition project (AID 2304);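 further: 0% = vehicle and 100% = reference inhibitor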; conditions: P. falciparum 3D7 crude extract, LDH APAD/NBT absorbance; at 2 µM; hits give high values
[4] = inhibition of 3D7 malaria parasite growth – strain 3D7 (AID 2306);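 further: 0% = DMSO wells and 100% = chloroquine plus artemisinin control wells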; conditions: P. falciparum 3D7 erythrocytic growth, LDH absorbance, 72 h; at 2 µM; hits give high values
[5] = biological target: Calcium-dependent protein kinase 1 (Plasmodium falciparum (isolate 3D7)) (UniProt P62344); experiment: PfCDPK1 kinase inhibitors, biochemical, TCAMS library (AID 1159585; cut-off not given, nearly all actives have IC50 up to about 0.98 µM;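 further: inhibitors leave more ATP so luminescence rises with inhibition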); conditions: recombinant PfCDPK1, Kinase-Glo ATP depletion luminescence
[6] = biological target: Plasmodium falciparum protein kinase 6 (PK6, PF3D7_1337100) (UniProt Q8IDW1); experiment: PfPK6 kinase inhibitors, biochemical, TCAMS library (AID 1159586); conditions: recombinant PfPK6, Kinase-Glo ATP depletion luminescence
[7] = biological target: Protein kinase 7 (PK7), Plasmodium falciparum 3D7 (PF3D7_0213400) (UniProt Q7YTF7); experiment: inhibition of Plasmodium PK7 catalytic activity – biochemical, TCAMS antimalarial set, Kinase-Glo luminescence (AID 1159587); conditions: recombinant PfPK7, Kinase-Glo ATP depletion luminescence
[8] = biological target: Calcium-dependent protein kinase 4 (Plasmodium falciparum (isolate 3D7)) (UniProt Q8IBS5); experiment: PfCDPK4 kinase inhibitors, biochemical, TCAMS library (AID 1159588; cut-off not given, nearly all actives have IC50 up to about 0.91 µM); conditions: recombinant PfCDPK4, Kinase-Glo ATP depletion luminescence
Sequence of Calcium-dependent protein kinase 4 (Plasmodium falciparum (isolate 3D7)) (Q8IBS5 whole entry, looked up): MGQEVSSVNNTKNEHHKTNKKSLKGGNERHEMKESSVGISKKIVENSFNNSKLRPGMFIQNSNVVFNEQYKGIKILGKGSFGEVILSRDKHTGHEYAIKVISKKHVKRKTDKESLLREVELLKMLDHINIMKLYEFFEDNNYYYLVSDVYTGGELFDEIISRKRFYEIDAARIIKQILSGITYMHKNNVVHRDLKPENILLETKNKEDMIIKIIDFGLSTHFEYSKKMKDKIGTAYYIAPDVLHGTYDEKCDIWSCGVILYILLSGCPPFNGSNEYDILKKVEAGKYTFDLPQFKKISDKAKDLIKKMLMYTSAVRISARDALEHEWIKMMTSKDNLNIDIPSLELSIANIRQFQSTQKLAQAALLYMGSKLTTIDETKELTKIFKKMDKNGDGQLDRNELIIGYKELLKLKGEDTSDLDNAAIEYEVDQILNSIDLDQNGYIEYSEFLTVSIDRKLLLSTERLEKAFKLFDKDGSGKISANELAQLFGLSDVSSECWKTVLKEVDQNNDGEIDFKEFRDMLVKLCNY

Sequence of Calcium-dependent protein kinase 1 (Plasmodium falciparum (isolate 3D7)) (P62344 whole entry, looked up): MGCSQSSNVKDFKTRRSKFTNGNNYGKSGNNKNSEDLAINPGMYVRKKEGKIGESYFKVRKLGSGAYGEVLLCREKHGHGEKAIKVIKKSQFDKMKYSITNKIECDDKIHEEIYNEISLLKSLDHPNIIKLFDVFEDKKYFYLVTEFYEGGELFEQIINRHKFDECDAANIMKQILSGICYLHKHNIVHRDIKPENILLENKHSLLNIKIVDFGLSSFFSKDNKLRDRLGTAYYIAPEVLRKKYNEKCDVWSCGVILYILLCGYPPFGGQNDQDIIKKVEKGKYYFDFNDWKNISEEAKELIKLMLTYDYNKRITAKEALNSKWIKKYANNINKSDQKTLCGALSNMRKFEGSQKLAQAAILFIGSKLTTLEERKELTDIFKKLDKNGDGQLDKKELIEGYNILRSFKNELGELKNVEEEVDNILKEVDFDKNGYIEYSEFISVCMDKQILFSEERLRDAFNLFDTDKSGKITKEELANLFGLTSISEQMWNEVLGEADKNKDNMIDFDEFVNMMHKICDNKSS
Sequence of Protein kinase 7 (PK7), Plasmodium falciparum 3D7 (PF3D7_0213400) (Q7YTF7 1-343): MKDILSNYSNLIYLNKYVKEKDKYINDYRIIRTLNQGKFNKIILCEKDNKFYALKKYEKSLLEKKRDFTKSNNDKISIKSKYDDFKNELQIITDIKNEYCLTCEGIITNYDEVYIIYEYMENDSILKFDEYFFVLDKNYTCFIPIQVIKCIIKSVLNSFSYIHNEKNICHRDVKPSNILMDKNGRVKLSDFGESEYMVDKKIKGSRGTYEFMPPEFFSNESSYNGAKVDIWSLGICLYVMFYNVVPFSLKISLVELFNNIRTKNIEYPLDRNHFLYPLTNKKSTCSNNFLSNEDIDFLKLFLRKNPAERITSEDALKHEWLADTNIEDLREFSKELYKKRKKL
Sequence of L-lactate dehydrogenase (Plasmodium falciparum (isolate CDC / Honduras)) (Q27743 whole entry, looked up): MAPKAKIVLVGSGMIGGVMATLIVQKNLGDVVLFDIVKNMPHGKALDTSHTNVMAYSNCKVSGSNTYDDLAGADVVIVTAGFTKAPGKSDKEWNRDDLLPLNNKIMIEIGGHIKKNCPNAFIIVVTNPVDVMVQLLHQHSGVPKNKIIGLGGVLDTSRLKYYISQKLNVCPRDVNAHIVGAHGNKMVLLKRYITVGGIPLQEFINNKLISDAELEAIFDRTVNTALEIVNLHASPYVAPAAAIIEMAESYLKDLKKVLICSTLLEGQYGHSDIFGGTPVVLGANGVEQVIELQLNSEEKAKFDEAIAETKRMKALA
Sequence of Plasmodium falciparum protein kinase 6 (PK6, PF3D7_1337100) (Q8IDW1 1-305): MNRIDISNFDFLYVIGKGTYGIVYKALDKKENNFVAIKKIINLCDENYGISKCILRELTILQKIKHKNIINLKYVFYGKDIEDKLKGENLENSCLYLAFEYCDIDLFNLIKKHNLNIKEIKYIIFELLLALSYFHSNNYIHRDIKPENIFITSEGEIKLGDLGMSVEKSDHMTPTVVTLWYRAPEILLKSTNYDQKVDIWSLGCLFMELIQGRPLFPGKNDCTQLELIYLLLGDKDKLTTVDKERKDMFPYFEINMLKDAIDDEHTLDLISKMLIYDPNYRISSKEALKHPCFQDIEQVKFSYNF

O=C(NCCCCCN1CCCN(C(=O)Nc2ccc(Cl)c(C(F)(F)F)c2)CC1)[C@@H]1C[C@H]1c1ccc(Cl)c(Cl)c1
active: growth inhibition [4] 100%
inactive: growth inhibition [1] 1% | inhibition [2] 41% | inhibition [3] 3% | outcome [5] | outcome [6] | outcome [7] | outcome [8]

CCCC(C)Nc1nc(C)cc(NCCC(=O)Nc2ccccc2)n1 (stereo not given)
inactive: growth inhibition [1] 11% | inhibition [2] 12% | inhibition [3] -4% | outcome [5] | outcome [6] | outcome [7] | outcome [8]
active: growth inhibition [4] 96%

Cc1cc(C(=O)Nc2ccc3c(c2)CCN3C2CCN(Cc3ccc(O)cc3)C2)no1 (stereo not given)
inactive: inhibition [2] 3% | inhibition [3] -1% | outcome [5] | outcome [6] | outcome [7] | outcome [8]
active: growth inhibition [1] 86% | growth inhibition [4] 95%

COc1ccc(NC(=O)c2csc(-c3cc(NC(=O)c4ccnc(N5CCCC5)c4)ccc3C)c2)cc1N1CCN(C)CC1
inactive: inhibition [2] 4% | inhibition [3] 1% | outcome [5] | outcome [6] | outcome [7] | outcome [8]
active: growth inhibition [1] 80% | growth inhibition [4] 100%

COc1cc2nc(N3CCC(CNC(=O)c4cc(Br)c(Br)s4)CC3)nc(N)c2cc1OC
inactive: inhibition [2] 22% | inhibition [3] 2% | outcome [5] | outcome [6] | outcome [7] | outcome [8]
active: growth inhibition [1] 97% | growth inhibition [4] 101%

CC(C)(C)c1ccc(NC(=O)c2cccc(CN3CCCN(CC4CCCCC4)CC3)c2)cc1
inactive: growth inhibition [1] 47% | inhibition [3] 1% | outcome [5] | outcome [6] | outcome [7] | outcome [8]
active: inhibition [2] 97% | growth inhibition [4] 93%

CCN1C(=O)C(CC(=O)Nc2cccc(Cl)c2)N(Cc2ccc(OC)c(OC)c2)C1=S (stereo not given)
inactive: inhibition [2] 13% | inhibition [3] -8% | outcome [5] | outcome [6] | outcome [7] | outcome [8]
active: growth inhibition [1] 68% | growth inhibition [4] 100%

CC(CN(C)C)C(=O)Nc1cccc(-c2ccc(-c3nc4ccccc4[nH]3)cc2)c1 (stereo not given)
active: growth inhibition [4] 98%
inactive: growth inhibition [1] 25% | inhibition [2] 1% | inhibition [3] -8% | outcome [5] | outcome [6] | outcome [7] | outcome [8]

COc1c(Br)cc(Br)cc1-c1ccc(CN2C3CCCC2CCC3)[nH]1
inactive: inhibition [2] 42% | inhibition [3] 3% | outcome [5] | outcome [6] | outcome [7] | outcome [8]
active: growth inhibition [1] 83% | growth inhibition [4] 88%

COc1cc(OC)cc(C(=O)Nc2ccc(Nc3nc(C)cc(N(C)C)n3)cc2)c1
active: growth inhibition [1] 90% | growth inhibition [4] 100%
inactive: inhibition [2] 11% | inhibition [3] 1% | outcome [5] | outcome [6] | outcome [7] | outcome [8]

Cc1ccc2nc3ccccc3c(NCCN3CCN(C)CC3)c2c1
inactive: growth inhibition [1] 6% | inhibition [2] 19% | inhibition [3] -7% | outcome [5] | outcome [6] | outcome [7] | outcome [8]
active: growth inhibition [4] 101%

O=C(Nc1ccc([N+](=O)[O-])cc1Cl)c1cc(Br)cc(Cc2ccccc2)c1O
active: growth inhibition [1] 96% | inhibition [2] 75% | growth inhibition [4] 84%
inactive: inhibition [3] -1% | outcome [5] | outcome [6] | outcome [7] | outcome [8]

CN1CCC(C(=O)Nc2cccc(-c3ccc(-c4nc5ccccc5[nH]4)cc3)c2)CC1
active: growth inhibition [4] 82%
inactive: growth inhibition [1] 15% | inhibition [2] 7% | inhibition [3] 5% | outcome [5] | outcome [6] | outcome [7] | outcome [8]

CC(=O)N[C@@H]1c2cc(C(C)=O)ccc2OC(C)(C)[C@@H]1O
inactive: growth inhibition [1] 3% | inhibition [2] 15% | inhibition [3] -3% | outcome [5] | outcome [6] | outcome [7] | outcome [8]
active: growth inhibition [4] 97%

NC1CCN(c2cnn(Cc3cccc(NC(=O)Nc4ccc(-c5ccccc5)cc4)c3)c(=O)c2Cl)CC1
active: growth inhibition [4] 89%
inactive: growth inhibition [1] 11% | inhibition [2] 5% | inhibition [3] -3% | outcome [5] | outcome [6] | outcome [7] | outcome [8]

C=CCC1OC(=O)c2cc(OC)cc(OC)c21 (stereo not given)
inactive: inhibition [3] 2% | outcome [5] | outcome [6] | outcome [7] | outcome [8]
active: growth inhibition [1] 100% | inhibition [2] 100% | growth inhibition [4] 95%

COc1cc(CNc2ccc(N3CCCC3)cc2)cc(Cl)c1OC
active: growth inhibition [1] 94% | growth inhibition [4] 100%
inactive: inhibition [2] 41% | inhibition [3] 1% | outcome [5] | outcome [6] | outcome [7] | outcome [8]

O=C(Nc1ccc(-c2nc3ccccc3[nH]2)cc1)C1CCN(Cc2cccc(F)c2F)CC1
inactive: inhibition [2] 23% | inhibition [3] 2% | outcome [5] | outcome [6] | outcome [7] | outcome [8]
active: growth inhibition [1] 51% | growth inhibition [4] 97%

COc1cc2c(c(Cl)c1OC)CCN(Cc1ccccc1)CC2c1ccc(NC(=O)C(F)(F)F)cc1 (stereo not given)
inactive: inhibition [2] 0% | inhibition [3] -2% | outcome [5] | outcome [6] | outcome [7] | outcome [8]
active: growth inhibition [1] 79% | growth inhibition [4] 85%

COc1ccc(C(=O)N2CCC3(CC2)C(=O)N(CC(=O)NC2CCCCC2)CN3c2ccccc2)c(OC)c1
inactive: inhibition [2] 4% | inhibition [3] 3% | outcome [5] | outcome [6] | outcome [7] | outcome [8]
active: growth inhibition [1] 99% | growth inhibition [4] 100%

CCCc1cc(N2CCC(N3CCCC3)CC2)nc(Nc2ccc(OC)cc2)n1
active: growth inhibition [4] 94%
inactive: growth inhibition [1] 14% | inhibition [2] 15% | inhibition [3] 6% | outcome [5] | outcome [6] | outcome [7] | outcome [8]

C[C@H](CNc1ccnc(Nc2ccc3[nH]c(=O)[nH]c3c2)n1)c1ccccc1
inactive: growth inhibition [1] -5% | inhibition [3] -2% | outcome [5] | outcome [6] | outcome [7] | outcome [8]
active: inhibition [2] 61% | growth inhibition [4] 100%

NC1CCN(c2nc(NCCCc3ccc(O)cc3)nc(NCc3cccc4ccccc34)n2)CC1
inactive: growth inhibition [1] 2% | inhibition [2] 12% | inhibition [3] 6% | outcome [5] | outcome [6] | outcome [7] | outcome [8]
active: growth inhibition [4] 102%

Cc1[nH]c(C)c(-c2ccc(OCc3ccc(F)cc3)cc2)c(=O)c1Br
active: growth inhibition [1] 97% | growth inhibition [4] 98%
inactive: inhibition [2] 16% | inhibition [3] -2% | outcome [5] | outcome [6] | outcome [7] | outcome [8]

COc1cc2nc(N3CCC(CNC(=O)c4ccc(NC(=O)c5ccc(Cl)cc5)cc4)CC3)nc(N)c2cc1OC
active: growth inhibition [1] 100% | inhibition [2] 98% | growth inhibition [4] 101%
inactive: inhibition [3] 0% | outcome [5] | outcome [6] | outcome [7] | outcome [8]

Cc1cc2ncn(-c3nccc(NCc4ccc(F)cc4)n3)c2cc1C
inactive: inhibition [2] 10% | inhibition [3] -2% | outcome [5] | outcome [6] | outcome [7] | outcome [8]
active: growth inhibition [1] 83% | growth inhibition [4] 98%

COc1ccc(OCCCN2CCCCC2)cc1S(=O)(=O)c1ccc(OCc2ccc(C(F)(F)F)cc2)cc1
active: inhibition [2] 52% | growth inhibition [4] 94%
inactive: growth inhibition [1] 8% | inhibition [3] -2% | outcome [5] | outcome [6] | outcome [7] | outcome [8]

Clc1ccc(C=NNc2ccnc3ccccc23)cc1
active: growth inhibition [1] 97% | growth inhibition [4] 100%
inactive: inhibition [2] 5% | inhibition [3] 1% | outcome [5] | outcome [6] | outcome [7] | outcome [8]

CC[C@H](C)CNC(=O)c1cncc(-c2ccc(CNCC3CNCCCO3)cc2)c1 (stereo not given in full)
active: growth inhibition [4] 100%
inactive: growth inhibition [1] -2% | inhibition [2] -5% | inhibition [3] -1% | outcome [5] | outcome [6] | outcome [7] | outcome [8]

O=C(Nc1ccccc1)Nc1ccc(-n2ccc(C(F)(F)F)n2)cc1
active: growth inhibition [1] 85% | growth inhibition [4] 95%
inactive: inhibition [2] 15% | inhibition [3] -5% | outcome [5] | outcome [6] | outcome [7] | outcome [8]

CN(C)c1cccc2c1nc(-c1ccc3c(c1)CCO3)n2CCNCc1ccccc1
inactive: inhibition [2] 6% | inhibition [3] 0% | outcome [5] | outcome [6] | outcome [7] | outcome [8]
active: growth inhibition [1] 85% | growth inhibition [4] 99%

CCOC(=O)c1ccc(N2CCN(c3cc(Cl)ccc3C)CC2)c(NC(=O)Nc2ccc(Cl)c(Cl)c2)c1
inactive: inhibition [2] 10% | inhibition [3] -5% | outcome [5] | outcome [6] | outcome [7] | outcome [8]
active: growth inhibition [1] 99% | growth inhibition [4] 99%

FC(F)(F)c1ccc(CSc2ccc3nnc(-c4ccccn4)n3n2)cc1
inactive: inhibition [2] -2% | inhibition [3] -1% | outcome [5] | outcome [6] | outcome [7] | outcome [8]
active: growth inhibition [1] 54% | growth inhibition [4] 95%

COc1ccc(Nc2cc(C)c3cc(NC(=O)c4ccncc4)ccc3n2)cc1
inactive: growth inhibition [1] 26% | inhibition [2] 0% | inhibition [3] 2% | outcome [5] | outcome [6] | outcome [7] | outcome [8]
active: growth inhibition [4] 98%

O=C(NCc1cccc(F)c1)Nc1ccc(-c2ccc(-c3nc4ccc(C(F)(F)F)cc4[nH]3)cc2)cc1
inactive: growth inhibition [1] 24% | inhibition [2] 46% | inhibition [3] 0% | outcome [5] | outcome [6] | outcome [7] | outcome [8]
active: growth inhibition [4] 100%

Cc1ccnc(NC(c2cccc(Cl)c2Cl)c2ccc3cccnc3c2O)c1 (stereo not given)
active: growth inhibition [4] 86%
inactive: growth inhibition [1] 38% | inhibition [2] 46% | inhibition [3] 7% | outcome [5] | outcome [6] | outcome [7] | outcome [8]

O=C(Nc1cccc(-c2cccc(-c3nc4ccc(C(F)(F)F)cc4[nH]3)c2)c1)c1ccc(=O)[nH]n1
active: inhibition [2] 63% | growth inhibition [4] 103%
inactive: growth inhibition [1] 26% | inhibition [3] 0% | outcome [5] | outcome [6] | outcome [7] | outcome [8]

NC(N)=NCC=C(c1ccccc1)c1ccccc1
inactive: inhibition [2] 9% | inhibition [3] 1% | outcome [5] | outcome [6] | outcome [7] | outcome [8]
active: growth inhibition [1] 83% | growth inhibition [4] 94%

COC(=O)c1ccccc1N1CCN(CCCCNC(=O)c2ccc(NC(=O)c3cc(Cl)cc(Cl)c3)cc2)CC1
inactive: growth inhibition [1] 42% | inhibition [2] 20% | inhibition [3] 0% | outcome [5] | outcome [6] | outcome [7] | outcome [8]
active: growth inhibition [4] 100%

CC1(C)N=C(N)N=C(N)N1OCCCOc1cccc2ccccc12
active: growth inhibition [1] 86% | inhibition [2] 67% | growth inhibition [4] 95%
inactive: inhibition [3] 4% | outcome [5] | outcome [6] | outcome [7] | outcome [8]
